From PubChem BioAssay AID445 (National Center for Advancing Translational Sciences (NCATS), 2006)
Out of some 110,000 compounds screened, about 40 (0.04%) were called active. Not shown: some 22% with an inconclusive outcome. The entries come from a sample that favours actives as a whole. Values without a mark were called inactive. The call rests on the fitted dose curve; in most records, active means well fitted curve in the direction sought with a large enough effect in the signal ratio (not every such curve was filed as active); inconclusive means small, poorly fitted or top-dose-only effect, or a change in a side signal; inactive means flat fitted curve, though single readings scatter; the % refers to the signal ratio.

Experiment: IkB Signaling;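 on IkBa stabilization activation: 0% = basal untreated cells and 100% = reference inhibitor full response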
Conditions: ABC-DLBCL IkBa-CBG/CBR dual luciferase ratio, 4 h; series mostly up to 57.1 µM; IkBa stabilization activation: at the top concentration
Text: NIH Molecular Libraries Screening Centers Network [MLSCN]
NIH Chemical Genomics Center [NCGC]
Nuclear factor kappa-B (NF-kappa-B) plays an important role in normal B cell development and survival. Diffuse large B cell lymphoma (DLBCL) is the most commonly observed type of non-Hodgkin's lymphoma. Gene expression analysis has identified an activated B cell-like subtype of DLBCL (ABC-DLBCL) which expresses known NF-kappa-B target genes. […] However, targets upstream of IKK have been largely unexplored and so nodes upstream of IKK in the NF-kappa-B pathway remain untested due to the lack of chemical probes.
A cell-sensor assay for I-kappa-B-alpha stabilization was developed with NIH investigator Dr. R. Eric Davis in Dr. Louis M. Staudt's laboratory. The assay uses green (CBG68) and red (CBR) emitting beetle luciferases [Chroma-Glo(TM) developed by Promega Corp.] where the green luciferase is fused to I-kappa-B-alpha and the red luciferase is present in its native state. Both luciferase genes are stably present in the OCI-Ly3 human ABC DLBCL cell line, but their expression is under the control of tetracycline-inducible promoters. Following the addition of doxycycline to induce expression of the luciferases, the green luminescence in control cultures rises only slowly because the CBG fusion partner I-kappa-B-alpha is targeted by IKK activity for rapid degradation. In contrast, green luminescence rises rapidly in the presence of proteasome inhibitors or IKK inhibitors. The rise in red luminescence of CBR is not affected by proteasome or IKK inhibitors, and serves as normalization for cell number and nonspecific effects. Compounds were screened as a concentration-titration series that ranged from 57 uM to 0.7 nM.
NCGC Assay Protocol Summary:
Cells were seeded in 1536-well plates at 5000 cells/3ul in IMDM medium containing 0.5% FBS, w/o phenol red, L-glutamine, 25 mM HEPES, 3 mg/ml sodium bicarbonate. After centrifugation for 1 min. at 1000 rpm, 23 nl of compounds or DMSO were delivered to each well using a pin tool. Then 1ul 80ng/ml doxycycline was dispensed into white solid 1536-well plates and the plates were incubated at 37C/5% C02 in a cell incubator for 4 hrs. Then 4 ul Chroma-Glo luminescent substrate mix (Promega) was added to each well. The plate was incubated at R.T. for 10-15 min. The plates were measured on a ViewLux plate reader for green luminescence (540/20 nm filter) and red luminescence (618/8 nm filter). The green and red luminescent signals were corrected for red and green luminescence filter overlap using previously determined filter calibration constants (determined using the procedure outlined in the Promega Technical Manual). The %Activity was determined from the ratio of corrected green/red luminescent values. Green luminescent and ratio %Activity was determined by normalizing to the difference in signal between basal cells (0% Activity) and cells incubated with 10 uM of the proteasome inhibitor MG-132 (100% Activity). Red luminescent %Activity was normalized to the difference between red luminesence in basal cells (0%Activity) and zero luminescence (-100% Activity).
Concentration-response curves were fitted to the signals arising from the green luminescence (I-kappa-B-alpha-luciferase fusion; IkB-luc) and the red luminescence (unfused luciferase; luc) as well as the calculated ratio. The concentration-effect curves were then classified based on curve quality (r2), response magnitude and degree of measured activity. Compounds were then categorized based on their concentration-response curves for all three datasets (Ikb-luc, luc and ratio).
Keywords: IKK, I-kappa-B, IkB, IkBa, cytotoxicity, luminescence, MLSMR, MLSCN, NIH Roadmap, qHTS, NCGC
Potency means the concentration at half of the fitted maximal effect.

Compound | IkBa stabilization activation | Potency
CCCSc1nc2sc3c(c2c(=O)n1-c1cccc(Br)c1)CC(C)(C)OC3 | 1.69% | –
CCS(=O)(=O)c1nc(S(=O)(=O)c2ccc(C)cc2)c(NCc2ccc(Cl)cc2)s1 | 0.738% | –
CCOc1cc(CNC(=O)c2sc3ncnc(N(C)C4CCCCC4)c3c2C)ccc1OC | -1.17% | –
COc1ccc(CNc2nc(-c3ccc(Cl)cc3)cc(C(F)(F)F)n2)cc1 | -1.22% | –
CCCC(=O)N1CCN(c2nc3c(OC)ccc(C)c3s2)CC1 | -4.62% | –
COCCNC(=O)c1cc(-c2cccc(Cl)c2)on1 | 68.5% | –
COC(=O)C1=C(c2ccccc2)c2ccccc2S(=O)(=O)N1CC(=O)Nc1ccccc1C(F)(F)F | -1.32% | –
Cc1c(-c2nc(-c3ccc4c(c3)OCO4)no2)nnn1-c1ccc(Br)cc1F | -3.96% | –
CSc1cccc(NC(=O)CN2C(=O)CCc3cc(S(=O)(=O)N4CCCCC4)ccc32)c1 | 3.58% | –
Cc1ccc(N2CC(C(=O)Nc3ccc(N(C)C)cc3)CC2=O)cc1Cl (stereo not drawn) | 1.8% | –
CCOC(=O)c1scc(-c2ccc(C)cc2)c1S(=O)(=O)Nc1cc(C)ccc1C | 0.745% | –
Cc1ccc(S(=O)(=O)n2nc(-c3ccc(Cl)cc3)nc2NCc2ccccc2)cc1 | 1.79% | –
O=C1CC(c2nnc(Cc3ccc(Cl)cc3)o2)CN1c1ccccc1 (stereo not drawn) | 2.11% | –
O=C(CS(=O)(=O)c1cccc2nsnc12)N1CCN(c2cccc(Cl)c2)CC1 | 0.629% | –
O=C(NCCCO)C(=O)Nc1c2c(nn1-c1ccccc1)CSC2 | -1.36% | –
Cn1c(=O)oc2cc(S(=O)(=O)CCC(=O)NCCc3ccc(Cl)cc3)ccc21 | -1.07% | –
CCOc1ccccc1NC(=O)Cn1c(=O)n(Cc2ccco2)c(=O)c2sc3ccccc3c21 | 4.55% | –
CCC1=Nc2cc(C(=O)NCCCOC(C)C)ccc2Sc2ccc(C)cc21 | -2.32% | –
Cc1csc2nc(COC(=O)c3ccccc3NC(=O)c3ccccc3Cl)cc(=O)n12 | 2.09% | –
O=C(NCCCO)c1nn(-c2ccc(Cl)cc2)nc1CO | -1.87% | –
COC(=O)c1ccc(NC(=O)CCc2c(C)nn(-c3ccc(N4CCCC4)nn3)c2C)cc1 | 1.12% | –
CC(=O)c1ccc(Oc2cc(C)nc(-n3nc(C)cc3C)n2)cc1 | – | 6.31 µM (active)

Compound | IkBa stabilization activation | Potency
COc1ccc(-c2onc(C)c2C)cc1S(=O)(=O)NCc1cccs1 | -1.8% | –
CCOc1ccc(N(CC)C(=O)c2noc3c2COc2ccc(C)cc2-3)cc1 | -0.625% | –
Cc1cccc(Cc2c(C)nc3nc(SCc4ccccc4Cl)nn3c2C)c1 | 2.23% | –
Cc1ccc(NC(=O)c2oc3ccccc3c2NC(=O)Cc2cccs2)cc1 | 0.174% | –
COc1ccc(-n2c(SC)nc3sc4c(c3c2=O)CCN(C(C)=O)C4)cc1 | 1.77% | –
O=C(c1ccc2c(c1)N(Cc1ccccc1F)C(=O)c1ccccc1S2(=O)=O)N1CCOCC1 | -0.457% | –
CCOC(=O)c1c(C)[nH]c(C)c1S(=O)(=O)NCC(=O)NCc1cccc(C)c1 | 0.835% | –
COc1ccccc1NC(=O)C1=C(C)Nc2ncnn2C1c1sccc1C (stereo not drawn) | 0.985% | –
CC1CCN(S(=O)(=O)c2ccc3c(c2)N(CC(=O)NCc2ccccc2Cl)C(=O)CO3)CC1 | 2.09% | –
CCCOC(=O)Cc1c(O)c2ccccc2[nH]c1=O | 0.442% | –
CN1C(=O)c2[nH]nc(-c3ccc(F)cc3)c2C1c1ccccn1 (stereo not drawn) | 2.45% | –
COc1ccc(C)cc1-n1c(-c2ccc(C)cc2)cc2c1CC(C)(C)CC2=O | 1.22% | –
O=C(Nc1ccc(-c2nc3cc(NC(=O)c4ccccc4Cl)ccc3o2)cc1)c1ccccc1Cl | 4.54% | –
CCCNC(=O)C(CC)n1nc(CC)n2c(cc3oc(C)cc32)c1=O (stereo not drawn) | -2.46% | –
CCn1cc(C(=O)N(C)Cc2ccccc2)c(=O)c2cc(S(=O)(=O)N3CCCCCC3)ccc21 | 1.18% | –
COc1ccccc1Cc1nc2ccccc2nc1SCC(=O)N1CCCc2ccccc21 | 0.565% | –
Cc1cc(C)c2oc(C(=O)Nc3ccc(S(=O)(=O)N4CCCCCC4)cc3)cc(=O)c2c1 | 2.05% | –
Cc1ccc(CNC(=O)CCC(=O)N2Cc3ccccc3Oc3ncccc32)cc1 | 2.77% | –
O=C1Cc2cc(S(=O)(=O)Nc3ccc(OC(F)(F)F)cc3)cc3c2N1CCC3 | 6.23% | –
CCOc1ccc(N(CC)S(=O)(=O)N2CCCC(C(=O)NCc3ccc(Cl)cc3)C2)cc1 (stereo not drawn) | 0.399% | –
COc1ccc(C2C(=O)N(C3CCCCC3)CC(=O)N2Cc2ccccc2Cl)cc1OC (stereo not drawn) | -0.663% | –
